The values below come from PubChem BioAssay.

Experiment [1] is described as follows: inhibitors of TNFa-induced NFkB p65 translocation, primary screen, imaging, HUVEC, MLSMR starter and 10KST1 sets (AID 438;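 active = inhibition above 20% together with a positive visual image hit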;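 note: compound added about 3h40 before a 20 min TNFalpha stimulation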;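 for inhibition: signal is the nuclear over cytoplasmic p65 intensity ratio per well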). The note with it: HUVEC TNFa-induced p65 nuclear translocation; cell count: measured here: nuclei count (cytotoxicity indicator), at 2.08 µM; inhibition: at 2 µM, stronger effect = higher value, 0% TNFa-plus-vehicle, 100% no-TNFa wells.
Experiment [2] can be described thus: inhibitors of mutant huntingtin aggregation, primary screen, imaging, exon1htt(103Q)mCFP cells, high-content imaging (AID 483).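 For nuclei count: percent of the per-plate median nuclei count of sample wells.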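 Note: compound exposure lasted 3 days before fixation.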 The note with it: exon1htt(103Q)mCFP cell line, aggregate imaging, at 2 µM; inhibition of aggregation: stronger effect = higher value; nuclei count: measured here: cell count, toxicity.
Experiment [3] can be described thus: inhibitors of E-selectin induction by TNFa, primary screen, imaging, HUVEC, immunofluorescence, MLSMR starter and 10KST1 sets (AID 487;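 active = visually confirmed hit in the image check and inhibition above 20%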;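 for inhibition: signal is fraction of cell area covered by stained E-selectin grains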;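 for nuclei count: 100% = median nuclei count of all wells on the same plate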). As to conditions: HUVEC TNFalpha-induced E-selectin immunofluorescence imaging, at 2 µM; inhibition: stronger effect = higher value; nuclei count: measured here: cell number, toxicity.
The target in experiment [4] is Voltage-gated potassium channel subunit beta-2 (Rattus norvegicus) (UniProt P62483). The experiment can be described thus: KvBeta enzyme negative modulators, primary screen, biochemical, NADPH fluorescence (AID 622;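 active = fluorescence slope higher than the sample average by over 3 SD, cut at about -0.22 in these data, passing the limit was not always enough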;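 note: slope of raw intensity against log time taken from 70 to 1610 s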). The note with it: recombinant KvBeta, 4-cyanobenzaldehyde reduction, at 10 µM, stronger effect = higher value.
Voltage-gated potassium channel subunit beta-2 (Rattus norvegicus), sequence (P62483 whole entry, looked up): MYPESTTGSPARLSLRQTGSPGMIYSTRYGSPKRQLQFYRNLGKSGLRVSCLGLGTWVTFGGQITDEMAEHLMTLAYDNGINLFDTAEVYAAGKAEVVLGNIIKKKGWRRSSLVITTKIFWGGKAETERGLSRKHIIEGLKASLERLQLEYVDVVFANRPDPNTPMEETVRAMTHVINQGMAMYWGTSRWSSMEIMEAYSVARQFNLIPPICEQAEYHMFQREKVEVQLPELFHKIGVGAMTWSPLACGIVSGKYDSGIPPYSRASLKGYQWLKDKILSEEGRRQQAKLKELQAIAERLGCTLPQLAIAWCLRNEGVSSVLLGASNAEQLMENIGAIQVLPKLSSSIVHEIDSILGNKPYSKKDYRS
For experiment [5] the target is unchanged. The experiment can be described thus: KvBeta positive modulators, primary screen, biochemical, NADPH fluorescence (AID 623;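 active = NADPH fluorescence slope more negative than the mean of all samples by about 3 SD, 99.7% confidence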;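 note: fluorescence intensity change per second fitted from 20 to 320 s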). As to conditions: Recombinant KvBeta, NADPH fluorescence decrease slope, 10 min; at 10 µM; stronger effect = lower value.
In experiment [6] the target is Alpha-2C adrenergic receptor (Homo sapiens) (UniProt P18825). The experiment can be described thus: modulators of alpha2C/GIRK thallium flux, primary screen, cell-based, HEK293 alpha2C/GIRK1/2 (AID 624;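 active = fluorescence slope after compound addition differing from the mean of all screened samples at 99.7% confidence, in either direction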;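 note: slope of fluorescence ratio to pre-addition baseline per second over 15 to 24 s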). The note with it: thallium flux BTC fluorescence, at 10 µM, actives lie on both sides.
Alpha-2C adrenergic receptor (Homo sapiens), sequence (P18825 whole entry, looked up): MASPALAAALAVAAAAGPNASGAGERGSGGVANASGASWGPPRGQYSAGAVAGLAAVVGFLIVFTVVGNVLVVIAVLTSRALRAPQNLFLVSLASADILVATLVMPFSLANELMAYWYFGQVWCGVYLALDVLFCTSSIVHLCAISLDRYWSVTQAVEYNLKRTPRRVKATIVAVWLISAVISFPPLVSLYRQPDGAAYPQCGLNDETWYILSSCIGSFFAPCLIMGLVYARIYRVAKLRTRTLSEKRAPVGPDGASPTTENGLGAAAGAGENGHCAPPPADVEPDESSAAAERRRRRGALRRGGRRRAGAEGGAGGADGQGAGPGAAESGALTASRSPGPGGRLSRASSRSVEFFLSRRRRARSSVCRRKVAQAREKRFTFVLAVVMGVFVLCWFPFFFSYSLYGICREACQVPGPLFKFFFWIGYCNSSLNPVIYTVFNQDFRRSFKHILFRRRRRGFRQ
Experiment [7] can be described thus: inhibitors of Sendai virus-induced IRF3 signaling, primary screen, TLR/RLR signaling modifier project, cell-based, Sendai virus stimulus, luciferase, 10K MLSCN set (AID 602276;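 active = inhibition at or above 50% at 10 µM; inactive = inhibition below 50%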;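 note: firefly luciferase from ISG56 promoter only with Renilla not read in this screen; 0% = Sendai virus plus DMSO and 100% = medium plus DMSO without virus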). The note with it: HEK293 RL24 IRF3 luciferase reporter, at 10 µM, stronger effect = higher value.
The nature of experiment [8]: inhibitors of poly I:C-induced TLR3 signaling, primary screen, cell-based, poly I:C stimulus, luciferase, 10K MLSCN set (AID 602277;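 active = inhibition of the reporter signal at or above 50%; inactive = inhibition below 50%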). As to conditions: HEK293-TLR3 RL24 IRF3 luciferase reporter, at 10 µM, stronger effect = higher value.

Calls of active or inactive are those of the source.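 Rule for the calls, unless noted: active = visual image review flags a hit and inhibition of aggregation exceeds 20%; inconclusive = visual hit but inhibition at or below 20%; inactive = no hit on visual image review.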

Consider `COC(=O)c1ccccc1NC(=O)COc1ccc(S(=O)(=O)N2CCCC2)cc1C`, for which the cell count in experiment [1] is 618. Moreover, the inhibition (in general, the change of the read-out against control, counted positive when it falls) in experiment [1] is 7% (inactive); in experiment [3], 44.3% (inactive); in experiment [7], 16.3% (inactive); in experiment [8], 6.91% (inactive). The inhibition of aggregation in experiment [2] is 10.3% (inactive). Besides, the nuclei count in experiment [2] turned out to be 88.3%; in experiment [3], 98.4%. The fluorescence slope in experiment [4] is -0.405 (inactive). For the same molecule, the NADPH fluorescence slope in experiment [5] is 4.1e-06 (inactive). Moreover, the slope in experiment [6] was 0.00334 (inactive).

As for `CCN(CC)CC(C)CNC(=O)CC(C(=O)N1CCc2ccccc21)n1ccnc1` (centres undefined), the cell count in experiment [1] was determined as 604. For the same molecule, the inhibition in experiment [1] was -10% (inactive); in experiment [3] it was -125% (inactive); in experiment [7], 3.93% (inactive); in experiment [8] it was 11% (inactive). Besides, the inhibition of aggregation in experiment [2] was 10.7% (inactive). Further, the nuclei count in experiment [2] came out at 98.5%; in experiment [3] it was 110%. For the same molecule, the fluorescence slope in experiment [4] is -0.464 (inactive). Also, in experiment [5], the NADPH fluorescence slope is 6.1e-05 (inactive). In experiment [6], the slope was 0.00462 (inactive).

For `CCOc1ccc2nc(SCc3ccc(C(=O)OC)o3)[nH]c2c1`, the cell count in experiment [1] amounted to 335. Also, the inhibition in experiment [1] is 15.9% (inactive); in experiment [3] it was -39.4% (inactive); in experiment [7], 8.32% (inactive); in experiment [8], -5.74% (inactive). Also, in experiment [2], the inhibition of aggregation is 16.9% (inactive). Besides, the nuclei count in experiment [2] came out at 96.5%; in experiment [3], 112%. For the same molecule, the fluorescence slope in experiment [4] is -0.546 (inactive). Also, in experiment [5], the NADPH fluorescence slope was 2e-06 (inactive). Also, the slope in experiment [6] was 0.00497 (inactive).

For the molecule `COc1ccc2nc3oc(C(=O)N4CCCCC4)cc3cc2c1`, the cell count in experiment [1] was 194. The inhibition in experiment [1] was 1.8% (inactive); in experiment [3], -13.7% (inactive); in experiment [7] it was -36.8% (inactive); in experiment [8], -132% (inactive). The inhibition of aggregation in experiment [2] is -10.4% (inactive). For the same molecule, the nuclei count in experiment [2] is 105%; in experiment [3] it was 112%. Further, the fluorescence slope in experiment [4] was -0.0908 (inactive). Moreover, the NADPH fluorescence slope in experiment [5] is -2.5e-05 (inactive). Besides, the slope in experiment [6] is 0.00338 (inactive).

Take `COc1cc(C2CC(=O)NC3=C2C(=O)CC(C)(C)C3)ccc1O` (centres undefined): the cell count in experiment [1] was 380. In addition, the inhibition in experiment [1] was -2.2% (inactive); in experiment [3] it was 2.8% (inactive); in experiment [7] it was 1.82% (inactive); in experiment [8] it was 16.2% (inactive). For the same molecule, the inhibition of aggregation in experiment [2] is 6.5% (inactive). Moreover, the figures for the nuclei count in experiment [2] and in experiment [3] were 101% and 105%, respectively. For the same molecule, the fluorescence slope in experiment [4] was -0.41 (inactive). The NADPH fluorescence slope in experiment [5] was -4.2e-05 (inactive). Also, the slope in experiment [6] was 0.00203 (inactive).

In the case of `CC(C)CNC(=O)C1CC(=O)OC12CCCCC2` (centres undefined), the cell count in experiment [1] worked out at 661. The inhibition in experiment [1] was -32.6% (inactive); in experiment [3], -18.4% (inactive); in experiment [7], 12.4% (inactive); in experiment [8] it was 19.6% (inactive). For the same molecule, the inhibition of aggregation in experiment [2] is 4.3% (inactive). The figures for the nuclei count in experiment [2] and in experiment [3] were 96.4% and 107%, respectively. Further, the fluorescence slope in experiment [4] was -0.594 (inactive). Further, the NADPH fluorescence slope in experiment [5] is -6.1e-05 (inactive). In experiment [6], the slope was 0.00558 (inactive).

For `COC(=O)c1c(O)ccc(Oc2ccccc2)c1C(=O)OC`, the cell count in experiment [1] stood at 667. The inhibition in experiment [1] was -5.3% (inactive); in experiment [3] it was -17.9% (inactive); in experiment [7] it was 15.3% (inactive); in experiment [8] it was 21.8% (inactive). In addition, the inhibition of aggregation in experiment [2] is 28.9% (inactive). Further, the nuclei count was determined as 71.8% in experiment [2] and 107% in experiment [3]. Besides, in experiment [4], the fluorescence slope is -0.257 (inactive). In addition, the NADPH fluorescence slope in experiment [5] was -2.9e-06 (inactive). For the same molecule, the slope in experiment [6] is 0.0066 (inactive).

In the case of `COCCCNC(=O)c1c(N)n(-c2cccc(S(N)(=O)=O)c2)c2nc3ccccc3nc12`, the cell count in experiment [1] is 245. The inhibition in experiment [1] is 7% (inactive); in experiment [3], 1.4% (inactive); in experiment [7] it was 10.6% (inactive); in experiment [8] it was -0.988% (inactive). In addition, the inhibition of aggregation in experiment [2] is -15.6% (inactive). In addition, the nuclei count in experiment [2] was 98.9%; in experiment [3], 73.3%. In addition, the fluorescence slope in experiment [4] was -0.0132 (inactive). The NADPH fluorescence slope in experiment [5] was 1.8e-09 (inactive). For the same molecule, in experiment [6], the slope is 0.00575 (inactive).

For the molecule `O=C(NCCC1=CCCCC1)C1CCN(C(=O)Nc2ccccc2)CC1`, the cell count in experiment [1] amounted to 206. Moreover, the inhibition in experiment [1] is -6.2% (inactive); in experiment [3], 5.2% (inactive); in experiment [7], 2.99% (inactive); in experiment [8], 21.5% (inactive). For the same molecule, the inhibition of aggregation in experiment [2] was -13.3% (inactive). The values for the nuclei count in experiment [2] and in experiment [3] were 92.3% and 84.8%, respectively. Further, the fluorescence slope in experiment [4] is -0.439 (inactive). The NADPH fluorescence slope in experiment [5] was -5.1e-05 (inactive). The slope in experiment [6] was 0.00392 (inactive).

Take `O=C(CC(C(=O)N1CCc2ccccc21)n1ccnc1)NCc1cccnc1` (centres undefined): in experiment [1], the cell count was found to be 655. Moreover, the inhibition in experiment [1] is -2.2% (inactive); in experiment [3], -67% (inactive); in experiment [7], 10.8% (inactive); in experiment [8], 20.7% (inactive). The inhibition of aggregation in experiment [2] was 23.5% (inactive). For the same molecule, the nuclei count in experiment [2] turned out to be 122%; in experiment [3] it was 119%. Moreover, the fluorescence slope in experiment [4] was -0.446 (inactive). The NADPH fluorescence slope in experiment [5] was 9.2e-07 (inactive). The slope in experiment [6] was 0.00564 (inactive).

As for `COCCN(C(=O)CCC(=O)Nc1ccccn1)C(C(=O)NC1CCCC1)c1ccc(OC)cc1` (centres undefined), the cell count in experiment [1] amounted to 528. The inhibition in experiment [1] was -26.5% (inactive); in experiment [3], -44.5% (inactive); in experiment [7], 1.15% (inactive); in experiment [8] it was 23.2% (inactive). Besides, in experiment [2], the inhibition of aggregation is 16.1% (inactive). Also, the nuclei count in experiment [2] was 105%; in experiment [3], 92%. In addition, in experiment [4], the fluorescence slope is -0.395 (inactive). In addition, the NADPH fluorescence slope in experiment [5] was -9e-05 (inactive). Moreover, the slope in experiment [6] is 0.00514 (inactive).

Take `CC1CCCN(S(=O)(=O)c2coc(C(N)=O)c2)C1` (centres undefined): the cell count in experiment [1] is 697. Moreover, the inhibition in experiment [1] was -0.6% (inactive); in experiment [3], 1.5% (inactive); in experiment [7] it was 1.83% (inactive); in experiment [8], 25.1% (inactive). In addition, the inhibition of aggregation in experiment [2] is -15.4% (inactive). The nuclei count in experiment [2] came out at 111%; in experiment [3], 95.6%. For the same molecule, the fluorescence slope in experiment [4] is -0.6 (inactive). In addition, in experiment [5], the NADPH fluorescence slope is -2.8e-05 (inactive). Also, the slope in experiment [6] is 0.00651 (inactive).

Take `Cn1c(SCC(=O)N2CCOCC2)nnc1-c1cnccn1`: the cell count in experiment [1] came out at 656. Besides, the inhibition in experiment [1] was 1% (inactive); in experiment [3], -36.3% (inactive); in experiment [7] it was 3.04% (inactive); in experiment [8], 21.7% (inactive). Also, in experiment [2], the inhibition of aggregation is -11.1% (inactive). Besides, the nuclei count came out at 122% in experiment [2] and 114% in experiment [3]. In addition, the fluorescence slope in experiment [4] is -0.396 (inactive). Also, the NADPH fluorescence slope in experiment [5] was 8e-06 (inactive). For the same molecule, in experiment [6], the slope is 0.00449 (inactive).

`CCOC(=O)N1CCC(n2c(=S)[nH]c3cc(OC)c(OC)cc3c2=O)CC1`: the cell count in experiment [1] was found to be 471. The inhibition in experiment [1] was 4.8% (inactive); in experiment [3] it was -6.8% (inactive); in experiment [7], 14.4% (inactive); in experiment [8], 23.2% (inactive). For the same molecule, in experiment [2], the inhibition of aggregation is -23.4% (inactive). In addition, the nuclei count in experiment [2] turned out to be 108%; in experiment [3] it was 105%. For the same molecule, the fluorescence slope in experiment [4] is -0.631 (inactive). For the same molecule, the NADPH fluorescence slope in experiment [5] is 4.7e-05 (inactive). Moreover, the slope in experiment [6] was 0.00633 (inactive).
